This note sets out measurements from PubChem BioAssay (NCATS).

A short description of assay [1]: Validation of Assay for Modulators of Lamin A Splicing (AID 1459; active = well fitted curve in the direction sought with a large enough effect in the signal ratio; the % refers to the signal ratio;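 also: cells exposed to compound for two days before reading; 0% is about no effect; ratio rise marks activators and ratio drop marks inhibitors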). An outline of the steps:
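Splicing correction is reported by an EGFP-containing lamin A minigene in stably transfected S3 HeLa cells, while DsRed2 controls for viability and nonspecific signal. Cells are exposed to compounds for 48 hrs before the GFP over RFP ratio is taken.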

Assay [2] in a line: qHTS Assay for Lipid Storage Modulators (AID 1519; calls by dose curve; as to activity change, negative = inhibition: % is scaled to controls: 0 for no effect and ±100 for the full control effect). The conditions noted are these: Drosophila S3 cells, BODIPY lipid droplet/cell ratio, laser cytometry, cells loaded with oleic acid; for activity change, negative = inhibition: at 57.5 µM (top of the series). An outline of the steps:
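Cells seeded at 5,000 per well were treated with compounds over a concentration series and loaded with oleic acid (400 uM, as added). Lipid droplet fluorescence (488 nm excitation, 500-530 nm channel) was read by laser-scanning cytometry and normalized to 20 uM Triacsin C.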

The target of assay [3] is DNA repair nuclease/redox regulator APEX1 (Homo sapiens) (UniProt P27695). Description: qHTS Validation Assay for Inhibitors of the Human Apurinic/apyrimidinic Endonuclease 1 (APE1) (AID 1705; also: potency is read from the fitted curve at half-maximal effect;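 as to activity change, negative = inhibition: TAMRA fluorescence gain over two minutes as APE1 cuts a quenched THF abasic duplex; % is scaled to controls: 0 for no effect and ±100 for the full control effect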). An outline of the steps: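 Endonuclease activity of human APE1 is followed as dequenching when the enzyme incises a tetrahydrofuran abasic site in a short duplex labelled 5'-TAMRA/3'-BHQ-2 (50 nM final), after 15 min enzyme–compound preincubation at room temperature.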

The nature of assay [4]: Counterscreen for APE1 Inhibitors: Fluorescent Dye Displacement Validation Assay (AID 1707).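 Also: plate controls were ThO with dsDNA and no compound for no effect and ThO without dsDNA for full effect.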 An outline of the steps: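 Thiazole Orange displacement from dsDNA: 250 nM ThO with 50 nM TAMRA-labelled abasic-site (tetrahydrofuran) duplex in 50 mM Tris-HCl pH7.5, 50mM NaCl, 2 mM MgCl2, 0.01% Tween-20. Loss of endpoint fluorescence (ex 480 nm, em 540 nm) flags DNA binders.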
A short description of assay [5]: qHTS for differential inhibitors of proliferation of Plasmodium falciparum line 7G8 (AID 1815).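 Also: parasite growth measured after three days of incubation.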 Also: potency is read from the fitted curve at half-maximal effect.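 As to activity change, negative = inhibition: plate controls were vehicle wells for no effect and reference inhibitor wells for full effect.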
Assay [6] is described as follows: qHTS for differential inhibitors of proliferation of Plasmodium falciparum line GB4 (AID 1816).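 Also: parasite growth measured after 72 h incubation.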 Also: potency is read from the fitted curve at half-maximal effect.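 As to activity change, negative = inhibition: 0% = vehicle DMSO and -100% = reference inhibitor.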 The conditions noted are these: Potency: Plasmodium falciparum GB4 proliferation inhibition.
Assay [7] can be described thus: qHTS for differential inhibitors of proliferation of Plasmodium falciparum line 3D7 (AID 1876). Also: potency is read from the fitted curve at half-maximal effect.
A short description of assay [8]: qHTS for differential inhibitors of proliferation of Plasmodium falciparum line D10 (AID 1877).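 Also: parasites grown with compound for 72 h before DNA staining.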 Also: potency is read from the fitted curve at half-maximal effect.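 As to activity change, negative = inhibition: plate controls were vehicle wells for no effect and reference inhibitor wells for full effect.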
The target in assay [9] is Alpha-galactosidase A (Homo sapiens) (UniProt P06280). Description: Counterscreen for Glucocerebrosidase Inhibitors: qHTS Assay for Human alpha-Galactosidase at pH 4.5 (AID 992). Also: 0% is about no effect. An outline of the steps:
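Enzyme at 2 nM final was combined with compound (0.7 nM to 77 uM) and 80 uM 4-methylumbelliferyl alpha-D-galactopyranoside in 50 mM citric acid, 0.005% Tween-20, pH 4.5. After 20 min at room temperature, fluorescence was read (Ex 365/Em 440 nm); AC50 came from Hill fits.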

The target in assay [10] is alpha-glucosidase (Oryza sativa, rice) (UniProt Q653V4). Kind of assay: Counterscreen for Glucocerebrosidase Inhibitors: qHTS Assay for Rice alpha-Glucosidase at pH 5.0 (AID 997).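 Also: 0% = full activity with enzyme and -100% = basal without enzyme.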 An outline of the steps:
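Rice alpha-glucosidase (4 nM final) with 400 uM 4-methylumbelliferyl-alpha-D-glucopyranoside in citrate buffer pH 5.0, 20 min at room temperature, stopped at pH 10; fluorescence 365/440 nm, compounds 0.7 nM–77 uM, AC50 from Hill fits.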

Assay [11] has as its target Endonuclease 4 (Escherichia coli (strain K12)) (UniProt P0A6C1). Kind of assay: Counterscreen for APE1 Inhibitors: qHTS Validation Assay for Inhibitors of Endonuclease IV (AID 1708). Also: % is scaled to controls: 0 for no effect and ±100 for the full control effect. An outline of the steps: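 E. coli EndoIV at 2 nM final, preincubated 15 min at room temperature with compound, then 50 nM TAMRA/BHQ-2 THF abasic-site duplex added. Buffer: 50 mM Tris-HCl pH 7.5, 50 mM NaCl, 2 mM MgCl2, 1 mM DTT, 0.01% Tween-20. Kinetic fluorescence increase, third minus first read.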

The mark [12] stands for this setting: measured here: cell count channel max response.
The mark [13] stands for this setting: measured here: lipid channel max response.

Records with an inconclusive call do not appear. Activity calls are given as the source filed them. Unless noted, calls follow the shape of the dose curve; as a rule, active = well fitted curve in the direction sought with a large enough effect; inconclusive = small, poorly fitted or top-dose-only effect, or another doubt; inactive = no such curve, though single readings can be large; an effect the other way counts as inactive or inconclusive.

Sequence of DNA repair nuclease/redox regulator APEX1 (Homo sapiens) (P27695 whole entry, looked up): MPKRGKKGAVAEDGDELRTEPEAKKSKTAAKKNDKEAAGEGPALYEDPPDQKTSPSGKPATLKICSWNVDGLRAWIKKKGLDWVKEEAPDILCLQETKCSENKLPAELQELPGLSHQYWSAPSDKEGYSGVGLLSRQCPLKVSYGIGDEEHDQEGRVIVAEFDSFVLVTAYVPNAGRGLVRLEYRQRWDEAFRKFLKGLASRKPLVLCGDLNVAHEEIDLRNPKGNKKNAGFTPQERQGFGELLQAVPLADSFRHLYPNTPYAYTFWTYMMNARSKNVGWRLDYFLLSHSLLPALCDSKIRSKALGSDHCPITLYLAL
Sequence of Alpha-galactosidase A (Homo sapiens) (P06280 whole entry, looked up): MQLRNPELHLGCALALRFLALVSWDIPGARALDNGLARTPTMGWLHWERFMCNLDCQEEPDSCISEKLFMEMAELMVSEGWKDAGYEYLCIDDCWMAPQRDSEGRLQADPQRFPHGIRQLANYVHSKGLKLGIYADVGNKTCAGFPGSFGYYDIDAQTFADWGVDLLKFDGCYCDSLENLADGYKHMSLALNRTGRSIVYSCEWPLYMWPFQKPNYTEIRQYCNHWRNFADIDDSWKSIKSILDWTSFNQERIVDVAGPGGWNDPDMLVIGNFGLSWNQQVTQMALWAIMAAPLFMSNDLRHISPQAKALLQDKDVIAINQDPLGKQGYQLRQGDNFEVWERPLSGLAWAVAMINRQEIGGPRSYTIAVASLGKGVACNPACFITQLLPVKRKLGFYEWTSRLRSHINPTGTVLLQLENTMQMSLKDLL

With `CSC(N)=NCCC[C@H](N)C(=O)O`, the outcome in assay [1] was inactive. In [2], the activity change, negative = inhibition is -0.616% (inactive). For the same compound, the max response in assay [2] (setting [12]) came to 39.8%; in assay [2] (setting [13]), 26.3%. Further, the Potency entry in [3], in assay [4], in assay [5], in [6], in [7] and in [8] was “inactive” throughout.
As to `N=S(=O)(O)Cc1noc2ccccc12`, the outcome in assay [1] was inactive. Moreover, the activity change, negative = inhibition in [2] is -0.718% (inactive). Moreover, the max response in [2] (setting [12]) was 21.5%; in assay [2] (setting [13]) it was 20%. Further, the Potency result in [3], in assay [4], in [7] and in assay [8] was “inactive” each time.
As to `CN1CCN(c2nc3cc(C(F)(F)F)ccc3n3cccc23)CC1`, the compound was called inactive in [9], in [10] and in [1]. For the same compound, in assay [2], the activity change, negative = inhibition is 2.45% (inactive). Also, the max response in [2] (setting [12]) was found to be 18.9%; in [2] (setting [13]) it was 20.6%. Besides, the Potency entry in [3] and in [4] was “inactive” in each case. The Potency in [5] is 5.01 µM (active); in assay [6], 8.91 µM (active); in assay [7], 7.94 µM (active); in assay [8] it was 11.2 µM (active).
As for `O=C(O)c1cccnc1C(=O)O`, the outcome in [9], in assay [10] and in assay [1] was inactive. The Potency result in assay [3], in assay [4], in assay [11], in assay [5], in [6] and in [7] was “inactive” throughout. Moreover, the Potency result in assay [8] was “inactive”.
In the case of `OCC1NCC(O)C(O)C1O` (centres undefined), in assay [1], the outcome was inactive. Besides, the Potency result in [3], in assay [4], in assay [11], in [5], in assay [6] and in assay [7] was “inactive” each time. The Potency result in assay [8] was “inactive”.
For the compound `[Li+]`, the outcome in assay [9], in assay [10] and in [1] was inactive. For the same compound, the Potency result in assay [3], in [4], in assay [11], in assay [5], in assay [6] and in assay [7] was “inactive” throughout. Also, in assay [8], the Potency entry is “inactive”.
With `Cc1cccc(C2CN(C)CCc3c2cc(O)c(O)c3Cl)c1` (centres undefined), the outcome in assay [1] was inactive. For the same compound, the Potency entry in assay [3], in assay [4] and in [11] was “inactive” each time. Further, the Potency is 7.94 µM (active) in assay [5], 8.91 µM (active) in assay [6], 8.91 µM (active) in assay [7] and 11.2 µM (active) in assay [8].
As to `O=C(O)c1cc(=O)cc(C(=O)O)[nH]1`, the call in [9], in assay [10] and in assay [1] was inactive. In addition, the Potency entry in [3], in assay [4], in assay [11], in [5], in assay [6] and in assay [7] was “inactive” each time. For the same compound, the Potency entry in [8] was “inactive”.
As to `C=CCn1c(=O)c2c(nc(-c3ccc(S(=O)(=O)O)cc3)n2C)n(C)c1=O`, the result in assay [9], in assay [10] and in [1] was inactive. The Potency result in assay [3], in assay [4], in [11], in assay [5], in assay [6] and in assay [7] was “inactive” in each case. Further, the Potency entry in assay [8] is “inactive”.
Take `CC1C(=O)N(C)C(=O)c2nc[nH]c21` (centres undefined): the outcome in [1] was inactive. Besides, the Potency entry in assay [3], in assay [4], in assay [11], in assay [5], in [6] and in assay [7] was “inactive” throughout. Moreover, in assay [8], the Potency entry was “inactive”.
On to `Cn1cc(C(F)(F)F)nc1-c1ccc(OCC(O)CNCCOc2ccc(O)c(C(N)=O)c2)cc1` (centres undefined), for which the outcome in assay [1] was inactive. For the same compound, the Potency result in assay [3], in assay [4] and in [11] was “inactive” each time. Besides, the Potency in [5] was 12.6 µM (active); in [6] it was 12.6 µM (active); in assay [7], 2.82 µM (active); in assay [8], 3.16 µM (active).
As for `O=c1cc(O)cc(/C=C/c2ccc(O)c(O)c2)o1`, the result in [1] was inactive. Further, the Potency is 0.794 µM (active) in assay [3], 8.91 µM (active) in assay [5], 12.6 µM (active) in assay [6] and 11.2 µM (active) in [8]. Further, the Potency entry in [4] and in assay [11] was “inactive” throughout.
